Data: PubChem BioAssay AID1159580 (chemical genetic matrix, 2015)
The whole screen tested about 5,500 compounds, of which about 2,000 (36%) were called active. Inconclusive results (about 18%) are left out. Cut-off read from the data, not from the text of the source: active = normalized growth mostly below about 0.91 (no sharp cut-off); inconclusive = no clear call, values can overlap the other calls; inactive = mostly above about 0.92. This is one part of the list.

Assay: chemical genetic growth profiling, strain panel (AID 1159580);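 note: tested at 20 µM; growth read once vehicle control cultures reached saturation at 30 °C; 1 = growth at the plate median or of vehicle wells; lower values mean less growth of the strain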
Conditions: growth OD
[1] = S. cerevisiae deletion strains, locus YAL013W, strain DEP1, hits give low values
[2] = S. cerevisiae deletion strains, locus YBR229C, strain ROT2, hits give low values
[3] = S. cerevisiae deletion strains, locus YDL101C, strain DUN1, hits give low values
[4] = S. cerevisiae deletion strains, locus YDL134C, strain PPH21, hits give low values
[5] = S. cerevisiae deletion strains, locus YDR150W, strain NUM1, hits give low values
[6] = S. cerevisiae deletion strains, locus YEL061C, strain CIN8, hits give low values
[7] = S. cerevisiae deletion strains, locus YGR078C, strain PAC10, hits give low values
[8] = S. cerevisiae deletion strains, locus YHR030C, strain SLT2, hits give low values
[9] = S. cerevisiae deletion strains, locus YHR087W, strain rtc3, hits give low values
[10] = S. cerevisiae deletion strains, locus YJR043C, strain POL32, hits give low values
[11] = S. cerevisiae deletion strains, locus YJR075W, strain HOC1, hits give low values
[12] = S. cerevisiae deletion strains, locus YLR039C, strain RIC1, hits give low values
[13] = S. cerevisiae deletion strains, locus YLR058C, strain SHM2 (second series), hits give low values
[14] = S. cerevisiae deletion strains, locus YLR085C, strain ARP6, hits give low values
[15] = S. cerevisiae deletion strains, locus YLR262C, strain YPT6, hits give low values
[16] = S. cerevisiae deletion strains, locus YML094W, strain GIM5, hits give low values
[17] = S. cerevisiae deletion strains, locus YMR219W, strain ESC1, hits give low values
[18] = S. cerevisiae deletion strains, locus YMR263W, strain SAP30, hits give low values
[19] = S. cerevisiae deletion strains, locus YNL153C, strain GIM3, hits give low values
[20] = S. cerevisiae deletion strains, locus YNL298W, strain CLA4 (second series), hits give low values
[21] = S. cerevisiae deletion strains, locus YNL322C, strain KRE1, hits give low values
[22] = S. cerevisiae deletion strains, locus YNR030W, strain Alg12, hits give low values
[23] = S. cerevisiae deletion strains, locus YPL055C, strain LGE1, hits give low values
[24] = S. cerevisiae deletion strains, locus YPL241C, strain CIN2, hits give low values
[25] = S. cerevisiae deletion strains, locus YPR135W, strain CTF4, hits give low values

Measured: normalized growth

O=C(Nc1cc2cc([N+](=O)[O-])ccc2oc1=O)c1c(F)cccc1F
inactive: [1] 1.02 | [2] 1.02 | S. cerevisiae deletion strains, locus YCL061C, strain MRC1, hits give low values 0.989 | [3] 0.98 | [4] 1.01 | [5] 0.96 | [6] 1.01 | [7] 1 | [8] 0.994 | [9] 1.09 | S. cerevisiae deletion strains, locus YJL187C, strain SWE1, hits give low values 1.03 | [10] 0.999 | [11] 1.02 | [12] 1.07 | [13] 1.04 | [14] 1.07 | [15] 1.07 | [16] 1.05 | [17] 1.03 | [18] 0.936 | S. cerevisiae deletion strains, locus YNL128W, strain TEP1, hits give low values 1.01 | [19] 1.02 | [20] 1.02 | [21] 1.01 | [22] 1.04 | S. cerevisiae deletion strains, locus YOL006C, strain TOP1, hits give low values 1 | [23] 1.03 | [24] 1.02 | [25] 1.01

CCN(CC)c1ccc(NC(=O)c2c(F)cccc2F)c(N(CC)CC)n1
active: S. cerevisiae deletion strains, locus YMR307W, strain GAS1, hits give low values 0.574
inactive: [1] 0.986 | [2] 0.98 | [3] 0.955 | [4] 0.993 | [5] 0.99 | [6] 0.964 | [7] 0.98 | [8] 0.698 | [9] 0.952 | [10] 0.99 | [11] 0.954 | [12] 0.815 | [13] 1 | [14] 0.91 | [15] 0.863 | [16] 0.953 | [17] 0.997 | [18] 1 | [19] 0.991 | [20] 0.935 | [21] 0.987 | [22] 0.942 | [23] 0.963 | [24] 1.05 | [25] 0.8 | S. cerevisiae strains, strain wild type, hits give low values 0.988
